TRAIL sens C8 – sensitizes caspase-8 expressing cells to TRAIL. NB7+C8 cells + TRAIL, ATPlite viability luminescence. inhibition (viability loss, TRAIL sensitization), % at 10 µM. actives 1% (n = 360,000);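 active means compounds causing at least 50% loss of cell viability in the single-dose screen, relative to plate controls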
Platelet DG rel – platelet dense granule release activity. human platelet-rich plasma, SFLLRN dense granule ATP release, luminescence. inhibition, %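 (compounds screened at 7.5 µM in platelet-rich plasma)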. actives 0.22% (n = 300,000);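 active means mean replicate score, as percent of positive control, at or above 50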
PPC-1+TRAIL kill – kills PPC-1 cancer cells in the presence of TRAIL. PPC-1 cells + TRAIL, ATPLite viability luminescence. cell killing (% activity), % at 4 µM or 5 µM. actives 0.41% (n = 220,000). AID 1443;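 active means cell killing above 50% in the first pass at 4 µM, then a duplicate retest at 5 µM averaging 50% or more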;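 further: plate controls were cells with TRAIL plus DMSO for no effect and medium-only wells lacking cells for full effect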
TROY NFkB inh – blocks TROY-dependent signaling in reporter cells; Q293 LMP1-TROYcd NF-kB luciferase reporter, 4 h; inhibition, % at 10 µM; actives 0.98% (n = 360,000);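 active means compounds whose plate-normalised and pattern-corrected inhibition of the luciferase reporter signal at the single screening dose is 50% or more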
TWEAK Fn14 block – TWEAK-Fn14 signaling inhibition | TWEAK-stimulated Fn14 reporter cells, luciferase luminescence, 8 h | inhibition, % at 10 µM | actives 2% (n = 360,000) | AID 1159606; in the data active means inhibition above about 50%
HSP90 inh – inhibitors of HSP90 luciferase refolding in rabbit reticulocyte lysate. actives 0.91% (n = 290,000). luciferase refolding luminescence, 3 h. inhibition, % at 5.6 µM;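 active means inhibition above the screen-wide mean plus 3 SD, computed separately per campaign, cut at about 16% in these data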;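 further: 0% = DMSO wells and 100% = 60 µM geldanamycin wells; inhibitors lower the luminescence because luciferase stays unfolded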
* = called active by the depositor; . = no result given. A selection: hits, their analogues and other compounds. The true share with any hit is near 3.5%.

SMILES	TRAIL sens C8	Platelet DG rel	PPC-1+TRAIL kill	TROY NFkB inh	TWEAK Fn14 block	HSP90 inh
C=C1CCC2C(C)(C)[C@H](O)CC[C@@]2(C)[C@@H]1COc1cc(=O)oc2ccccc12 (some centres undefined)	9	-1	0	31	0	8
CN(C)S(=O)(=O)c1ccc(C(=O)OCc2nnc(-c3ccccc3)o2)cc1	-12	17	-1	-4	-9	-3
NC(Cc1ccccc1)c1csc(NC(=O)Nc2ccccc2Oc2ccccc2)n1 (centres undefined)	75*	.	.	12	24	.
Oc1ccc(-c2nc3c4c(ncn3n2)-c2ccccc2CC42CCCC2)cc1	11	5	3	30	77*	3
O=C(OCC(=O)c1ccc(Cl)s1)c1cnccn1	-13	7	.	-3	8	-1
CC(C)Cc1cc(C(=O)Nc2sc3c(c2C#N)CCCC3)no1	15	1	11	-6	-37	-3
Fc1cccc(-c2cc3nc4c(c(N5CCN(c6cnccn6)CC5)n3n2)CCCC4)c1	.	.	.	.	.	9
COc1ccc(-c2[nH]ncc2CN(CC2CCC(=O)N2)C(C)C)cc1F (centres undefined)	9	-3	-8	-6	2	3
Cc1cccc(OCC(=O)Nc2nc3ccc([N+](=O)[O-])cc3s2)c1C	-4	-3	16	24	-27	-2
CC(=O)N(Cc1ccc(F)cc1)C1=C(NCc2ccccc2)C(=O)c2ccccc2C1=O	97*	2	46	38	51*	11
O=S(=O)(Nc1nc2ccccc2nc1Cl)c1ccccc1C(F)(F)F	-7	5	.	5	50*	0
CCOC(=O)c1nnn2c1nc(SCC(C)=O)c1ccccc12	-7	-5	12	5	-17	9
COC(=O)c1ccc2c(c1)C(C)(C)C(/C=C/c1ccccc1O)=[N+]2C	36	19	11	14	87*	3
Cc1cc(C(=O)Nc2sc3c(c2C#N)CCC3)no1	51*	1	24	-47	6	-4
CCOC(=O)c1cnc2ccccc2c1Nc1ccc2c(c1)OCCO2	16	18	1	77*	92*	6
CCOC(=O)C1CCN(C(=O)COc2ccc3c(C)cc(=O)oc3c2)CC1	-15	4	.	0	-15	.
CC(=O)Nc1ccc2nc(-c3ccccn3)[nH]c2c1	33	.	35	-81	5	2
Cc1cccc(/C=C(\c2nc3ccccc3[nH]2)S(=O)(=O)c2ccccc2)c1	-21	0	9	10	75*	6
O=C(Nc1cccc(F)c1)c1ccc2c(c1)OCCO2	22	1	.	-9	10	10
CCCCCn1nc(C(=O)OCc2nc(N)nc(Nc3ccccc3)n2)c2ccccc2c1=O	6	.	.	9	30	.
Cc1ccc(Sc2cc(NCCCO)c([N+](=O)[O-])c3nonc23)cc1	-13	-57	13	21	55*	5
CCOc1ccc(-c2ccc(SCc3ccccn3)nn2)cc1	5	-3	-7	-24	-17	-3
CC1CC=CCC1(CO)CO (centres undefined)	-1	.	.	-9	1	.
O=C(NC(=S)Nc1ccccc1N1CCCC1)c1ccccc1Br	4	-6	.	7	23	-1
CCOC1=C2[C@H](c3ccc(CC)cc3)N(S(=O)(=O)c3ccc(C)cc3)C[C@H]2n2c(=O)n(-c3ccccc3)c(=O)n2C1	-7	.	.	13	14	.
SMILES	TRAIL sens C8	Platelet DG rel	PPC-1+TRAIL kill	TROY NFkB inh	TWEAK Fn14 block	HSP90 inh
CCNC(=O)c1cc2c(c(-c3cccc(-c4cccc(C(=O)N(C)C)c4)c3)n1)[C@@H](CCO)N(S(=O)C(C)(C)C)C2 (some centres undefined)	2	.	.	10	-23	.
COc1ccc2c(n1)Sc1nc3ccccc3nc1N2	77*	-4	19	-18	-3	-4
O=C1c2ccc(Cl)cc2S(=O)(=O)c2cccc(C(=O)N3CCN(c4ccc(Cl)cn4)CC3)c21	59*	.	.	11	-24	.
CCCc1cc(C(=O)N2CCCC(N3CCN(c4ccccc4F)CC3)C2)n(C)n1 (centres undefined)	1	53*	.	5	10	1
COc1cc(/C=N\NC(=O)c2ccc(C)nc2)ccc1OC(=O)c1cccc(F)c1	10	-9	.	15	72*	-3
CCc1cc2c(COC(=O)CCNS(=O)(=O)c3cccc(C(F)(F)F)c3)cc(=O)oc2cc1O	54*	.	.	21	10	.
CCc1nnc(NC(=O)c2nc(S(=O)(=O)Cc3ccc(C)cc3)ncc2Cl)s1	95*	-14	.	51*	95*	5
Cc1cc(C(=O)OCC(=O)NCc2ccco2)c(C)o1	-11	.	17	-7	-2	-1
C#CCN1C(=O)C(O)(CC(=O)/C=C/c2ccco2)c2ccccc21 (centres undefined)	-6	14	16	7	11	9
C/C(=N\Nc1nc(C)cc(-c2ccccc2)n1)c1cccc(N)c1	51*	10	.	12	-24	-3
CCC(COC)Oc1cc(NCc2ccccc2)c2ncn(C(C)C)c2c1 (centres undefined)	58*	.	.	30	33	.
CCN(C(=O)CSc1nnc(CNc2cccc(OC)c2)n1C1CCCCC1)C1CCS(=O)(=O)C1 (centres undefined)	-18	17	.	3	7	5
CCN=c1scc(-c2ccc(F)cc2)n1/N=C/c1ccccn1	16	-10	28	-21	24	-5
c1coc(-c2ccc3nncn3c2)c1	-1	.	.	-2	20	.
Cc1ccc(NC(=O)c2cc3ccccc3o2)nc1	59*	-7	.	-9	39	.
O=[N+]([O-])c1ccc(CS(=O)c2ccccc2)cc1 (centres undefined)	-10	.	.	0	10	.
O=C(CSc1ncnc2c(-c3ccc(Cl)cc3)nsc12)c1ccccc1	10	3	-6	57*	40	3
C[C@]12CCC(O)CC1CCC1C2CC[C@]2(C)C(c3cc(C(F)(F)F)n[nH]3)CCC12 (some centres undefined)	-10	2	2	61*	-36	0
CC1CN(S(=O)(=O)N2CCOCC2)CCN1S(=O)(=O)N1CCOCC1 (centres undefined)	0	-2	13	-9	-1	-3
COCCn1c(SCC(=O)NNC(=O)c2ccc(OC)c(OC)c2)nc2ccccc2c1=O	-2	-6	17	4	-2	2
O=C1c2ccccc2NC(c2cccc(O)c2)N1O (centres undefined)	-1	1	.	83*	18	1
CN(C)C(=O)/C(C#N)=C\c1cc(Br)c(Sc2ccc(Cl)cc2)o1	4	.	4	31	88*	-1
Cc1ccc(-c2nc3c(c(SCC(=O)N4CCCC4)n2)COC(C)(C)C3)cc1	-2	.	.	11	11	.
C=C(C)[C@@H]1CCC2(C(=O)O)CC[C@]3(C)[C@H](CC[C@@H]4[C@@]5(C)CCC(=O)C(C)(C)[C@@H]5CC[C@]43C)[C@@H]12 (some centres undefined)	8	11	11	-4	51*	-1
O=C(c1ccc(Cl)c(Cl)c1)N1CCC(=O)N([C@H](COCc2cccc(C(F)(F)F)c2)Cc2ccccc2)CC1	15	.	.	17	27	.
